Assay results: PubChem BioAssay (Tox21)
Inconclusive results are not listed. Activity calls are given as the source filed them. Unless noted, calls follow the shape of the dose curve; as a rule, active = well fitted curve in the direction sought with a large enough effect in the repeat runs; inconclusive = weak or mixed curves; inactive = no such curve, though single readings can be large; an effect the other way counts as inactive or inconclusive.

How the values were obtained:
[1] = qHTS assay to identify small molecule antagonists of the thyroid receptor (TR) signaling pathway - cell viability counter screen (AID 743064); conditions: GH3.TRE-Luc viability, CellTiter-Fluor, 24 h; series mostly up to 70.3 µM; also: nearly all actives have a fitted effect of over 50% in size
Summary of the method: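 In-well cytotoxicity read by CellTiter-Fluor (30 min, 37 C) following 23.5 h exposure of GH3 cells bearing a TRE-luciferase sensor. Compounds were added alongside 1 nM (final) T3 to drive TR transactivation.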

[2] = qHTS assay to identify small molecule antagonists of the thyroid receptor (TR) signaling pathway (AID 743065); conditions: GH3.TRE-Luc, T3-stimulated luciferase inhibition, 23.5 h; series mostly up to 70.3 µM; also: nearly all actives have a fitted effect of over 55% in size
Summary of the method: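 Antagonism measured as loss of luciferase signal in GH3 cells stably carrying a TRE-luciferase reporter, co-treated with compound and T3 (1 nM final) for 23.5 h at 37 C. Viability was read in the same well by CellTiter-Fluor.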

[3] = system: thyroid hormone receptor (rat, GH3 cells); assay: qHTS assay to identify small molecule agonists of the thyroid receptor (TR) signaling pathway (AID 743066; calls by dose curve); conditions: GH3.TRE-Luc cells, TR agonist luciferase, 24 h; series mostly up to 83.9 µM
[4] = qHTS assay to identify small molecule antagonists of the estrogen receptor alpha (ER-alpha) signaling pathway - cell viability counter screen (AID 743074; calls by dose curve;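 also: HEK293 cells carrying ER-alpha-UAS-bla reporter stimulated with 17beta-estradiol; nearly all actives have a fitted effect of over 45% in size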); conditions: ERalpha-bla HEK293 viability, CellTiter-Glo luminescence, 18 h; series mostly up to 69.4 µM
[5] = biological target: Estrogen receptor (Homo sapiens) (UniProt P03372); assay: qHTS assay to identify small molecule agonists of the estrogen receptor alpha (ER-alpha) signaling pathway (AID 743075; calls by dose curve;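 also: HEK293 GripTite cells with ER-alpha and UAS-driven beta-lactamase reporter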); conditions: HEK293 ER-alpha-UAS-bla, beta-lactamase FRET ratio, 18 h; series mostly up to 70.1 µM
[6] = biological target: Estrogen receptor (Homo sapiens) (UniProt P03372); assay: qHTS assay to identify small molecule agonists of the estrogen receptor alpha (ER-alpha) signaling pathway using the BG1 cell line (AID 743079); conditions: BG1Luc4E2 cells, ERE-luciferase agonist, 22 h; series mostly up to 70.3 µM; also: nearly all actives have a fitted effect of over 20% in size; also: potency is read from the fitted curve at half-maximal effect
[7] = qHTS assay to identify small molecule antagonists of the estrogen receptor alpha (ER-alpha) signaling pathway using the BG1 cell line (AID 743080; calls by dose curve;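 also: BG1 cells stimulated with 17beta-estradiol alongside compound; nearly all actives have a fitted effect of over 25% in size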); conditions: BG1Luc4E2 ERE-luciferase antagonist mode, luminescence; series mostly up to 70.3 µM
Summary of the method: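 Seeding, 24 h rest, compound transfer from DMSO, 17beta-estradiol addition, 21.5 h incubation, CellTiter-Fluor (30 min, 37 C), then ONE-Glo (30 min, room temperature): this sequence was run on BG1-Luc-4E2 reporter cells.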

[8] = qHTS assay to identify small molecule antagonists of the estrogen receptor alpha (ER-alpha) signaling pathway using the BG1 cell line - cell viability counter screen (AID 743081); conditions: BG1Luc4E2 viability, CellTiter-Fluor, 22 h; series mostly up to 70.3 µM;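 also: compound given together with 17beta-estradiol as the ER stimulus; nearly all actives have a fitted effect of over 45% in size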
Aromatase (Homo sapiens) = Aromatase (Homo sapiens) (UniProt P11511); assay: qHTS assay to identify aromatase inhibitors (AID 743083); conditions: MCF-7 aro ERE, testosterone-driven ERE luciferase, 24 h; series mostly up to 70.3 µM; also: nearly all actives have a fitted effect of over 55% in size
[9] = qHTS assay to identify aromatase inhibitors - cell viability counter screen (AID 743084); conditions: MCF-7 aro ERE viability, CellTiter-Fluor, 24 h; series mostly up to 70.3 µM;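 also: cells stimulated with testosterone during compound exposure; nearly all actives have a fitted effect of over 55% in size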
[10] = biological target: Aryl hydrocarbon receptor (Homo sapiens) (UniProt P35869); assay: qHTS assay to identify small molecule that activate the aryl hydrocarbon receptor (AhR) signaling pathway (AID 743085); conditions: HepG2 AhR-luc (HG2L7.5c1), luciferase, 24 h; series mostly up to 70.3 µM;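 also: HG2L7.5c1 human HepG2 liver cells with stably integrated DRE-driven firefly reporter; nearly all actives have a fitted effect of over 15% in size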
Summary of the method: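 Luminescence (ONE-Glo) from a dioxin-responsive-element luciferase reporter in HG2L7.5c1 HepG2 cells after 24 hr compound exposure at 37C; viability measured by CellTiter-Fluor fluorescence beforehand.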

[11] = qHTS assay to identify small molecule that activate the aryl hydrocarbon receptor (AhR) signaling pathway - cell viability counter screen (AID 743086); conditions: HepG2-AhR-luc viability, CellTiter-Fluor, 24 h; series mostly up to 70.3 µM;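 also: HepG2 liver cells carrying the AhR DRE luciferase reporter; nearly all actives have a fitted effect of over 45% in size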
Summary of the method: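 Cytotoxicity counter screen: CellTiter-Fluor signal (30 min, 37 C) in 4000 HepG2 cells/well carrying the DRE-luciferase reporter, following 24 h compound exposure at 37 C.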

[12] = biological target: Peroxisome proliferator-activated receptor gamma (Homo sapiens) (UniProt P37231); assay: qHTS assay to identify small molecule agonists of the peroxisome proliferator-activated receptor gamma (PPARg) signaling pathway (AID 743094; active = well fitted activation curve with a large enough effect in the signal ratio in the repeat runs, not every such curve was filed as active; the % refers to the signal ratio); conditions: HEK293H PPARg-UAS-bla, beta-lactamase FRET ratio, 17 h; series mostly up to 57 µM
Summary of the method: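 Cells from the PPARg UAS-bla HEK293H line are plated and incubated 5 h at 37C. Compounds in DMSO are pinned in and left 17 h at 37C. LiveBLAzer B/G substrate is then added for 1 h at room temperature before fluorescence is measured.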

[13] = biological target: Peroxisome proliferator-activated receptor gamma (Homo sapiens) (UniProt P37231); assay: qHTS assay to identify small molecule antagonists of the peroxisome proliferator-activated receptor gamma (PPARg) signaling pathway (AID 743191; calls by dose curve; also: nearly all actives have a fitted effect of over 30% in size); conditions: HEK293H PPARg-UAS-bla, beta-lactamase ratio, antagonist, 17 h; series mostly up to 62.6 µM
Summary of the method: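 Beta-lactamase reporter under UAS control in HEK293H PPARg-bla cells; compound treatment 17 h at 37C. Read-out: fluorescence intensity after 1 h room-temperature incubation with LiveBLAzer B/G FRET substrate.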

[14] = qHTS assay to identify small molecule antagonists of the peroxisome proliferator-activated receptor gamma (PPARg) signaling pathway - cell viability counter screen (AID 743194); conditions: PPARg-bla HEK293H viability, CellTiter-Glo luminescence, 17 h, co-treated with 50 nM rosiglitazone; series mostly up to 62.6 µM; also: nearly all actives have a fitted effect of over 55% in size
Summary of the method: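 Viability was measured as CellTiter-Glo luminescence in GeneBLAzer PPARg UAS-bla HEK293H cells. These cells had been exposed 17 h at 37 C to compounds together with rosiglitazone at 50 nM final, with the beta-lactamase readout taken in the same wells.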

[15] = qHTS assay for small molecule agonists of the antioxidant response element (ARE) signaling pathway (AID 743202; active = well fitted activation curve with a large enough effect in the signal ratio in the repeat runs, not every such curve was filed as active; the % refers to the signal ratio); conditions: HepG2 ARE-bla reporter, beta-lactamase FRET, 16 h; series mostly up to 73.3 µM
Summary of the method: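 After 16 hours of compound treatment at 37 C, HepG2 cells with a stably integrated ARE-driven beta-lactamase reporter were loaded 2 hours at room temperature with LiveBLAzer B/G FRET substrate and fluorescence intensity measured.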

[16] = qHTS assay for small molecule agonists of the antioxidant response element (ARE) signaling pathway - cell viability counter screen (AID 743203; calls by dose curve; also: nearly all actives have a fitted effect of over 55% in size); conditions: ARE-bla HepG2 viability, CellTiter-Glo luminescence, 16 h; series mostly up to 73.3 µM
Summary of the method: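 Cytotoxicity was tested in parallel with the ARE reporter screen. ARE-bla HepG2 cells were exposed to compounds for 16 hrs, and viability was taken from CellTiter-Glo luminescence.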

[17] = qHTS assay for small molecule activators of the heat shock response signaling pathway (AID 743210; active = well fitted activation curve with a large enough effect in the signal ratio in the repeat runs, with a control signal flat, not every such curve was filed as active; the % refers to the signal ratio); conditions: HeLa HSE-bla reporter, beta-lactamase ratio, 5 h; series mostly up to 62.6 µM
Summary of the method: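 Compound exposure lasted 5 h at 37 C in HeLa cells carrying a heat-shock-element-driven beta-lactamase reporter. Read-out: fluorescence intensity after 2.5 h room-temperature loading with LiveBLAzer B/G FRET substrate.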

[18] = qHTS assay for small molecule activators of the heat shock response signaling pathway - cell viability counter screen (AID 743209); conditions: HSE-bla HeLa viability, CellTiter-Glo luminescence, 5 h; series mostly up to 62.6 µM; also: nearly all actives have a fitted effect of over 50% in size
Summary of the method: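 Cytotoxicity counter screen run in parallel with the HSE beta-lactamase reporter, using the same wells. HeLa HSE-bla cells received compound for 5 h at 37 C; ATP-based CellTiter-Glo luminescence was measured after 30 min at room temperature.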

Measured: Potency

Sequence of Peroxisome proliferator-activated receptor gamma (Homo sapiens) (P37231 whole entry, looked up): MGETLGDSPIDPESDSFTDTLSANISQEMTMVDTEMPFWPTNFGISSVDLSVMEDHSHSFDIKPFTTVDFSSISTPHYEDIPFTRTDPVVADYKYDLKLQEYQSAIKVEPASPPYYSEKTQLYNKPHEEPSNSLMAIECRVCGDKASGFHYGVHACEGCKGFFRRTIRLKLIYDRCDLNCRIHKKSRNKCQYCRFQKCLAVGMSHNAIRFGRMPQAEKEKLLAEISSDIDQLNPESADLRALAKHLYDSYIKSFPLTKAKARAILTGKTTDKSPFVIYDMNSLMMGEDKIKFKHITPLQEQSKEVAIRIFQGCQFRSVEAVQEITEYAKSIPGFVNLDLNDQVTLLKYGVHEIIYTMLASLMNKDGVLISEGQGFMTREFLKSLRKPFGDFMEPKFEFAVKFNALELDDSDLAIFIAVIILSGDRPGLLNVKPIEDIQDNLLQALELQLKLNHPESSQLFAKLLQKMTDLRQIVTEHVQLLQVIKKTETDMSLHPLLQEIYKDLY
Sequence of Aromatase (Homo sapiens) (P11511 whole entry, looked up): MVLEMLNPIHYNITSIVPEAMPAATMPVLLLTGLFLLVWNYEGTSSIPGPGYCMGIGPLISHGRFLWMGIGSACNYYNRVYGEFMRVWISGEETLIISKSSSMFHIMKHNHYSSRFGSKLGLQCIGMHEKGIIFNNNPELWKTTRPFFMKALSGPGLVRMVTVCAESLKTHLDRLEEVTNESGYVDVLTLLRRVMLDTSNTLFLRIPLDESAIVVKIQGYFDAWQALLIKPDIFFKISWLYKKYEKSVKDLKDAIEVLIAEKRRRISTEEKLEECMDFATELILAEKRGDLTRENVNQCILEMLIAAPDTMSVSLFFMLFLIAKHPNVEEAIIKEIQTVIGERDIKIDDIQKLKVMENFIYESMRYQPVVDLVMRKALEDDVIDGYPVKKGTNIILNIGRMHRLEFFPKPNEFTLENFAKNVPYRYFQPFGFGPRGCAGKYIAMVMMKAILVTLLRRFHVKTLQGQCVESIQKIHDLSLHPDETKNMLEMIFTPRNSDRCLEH
Sequence of Aryl hydrocarbon receptor (Homo sapiens) (P35869 whole entry, looked up): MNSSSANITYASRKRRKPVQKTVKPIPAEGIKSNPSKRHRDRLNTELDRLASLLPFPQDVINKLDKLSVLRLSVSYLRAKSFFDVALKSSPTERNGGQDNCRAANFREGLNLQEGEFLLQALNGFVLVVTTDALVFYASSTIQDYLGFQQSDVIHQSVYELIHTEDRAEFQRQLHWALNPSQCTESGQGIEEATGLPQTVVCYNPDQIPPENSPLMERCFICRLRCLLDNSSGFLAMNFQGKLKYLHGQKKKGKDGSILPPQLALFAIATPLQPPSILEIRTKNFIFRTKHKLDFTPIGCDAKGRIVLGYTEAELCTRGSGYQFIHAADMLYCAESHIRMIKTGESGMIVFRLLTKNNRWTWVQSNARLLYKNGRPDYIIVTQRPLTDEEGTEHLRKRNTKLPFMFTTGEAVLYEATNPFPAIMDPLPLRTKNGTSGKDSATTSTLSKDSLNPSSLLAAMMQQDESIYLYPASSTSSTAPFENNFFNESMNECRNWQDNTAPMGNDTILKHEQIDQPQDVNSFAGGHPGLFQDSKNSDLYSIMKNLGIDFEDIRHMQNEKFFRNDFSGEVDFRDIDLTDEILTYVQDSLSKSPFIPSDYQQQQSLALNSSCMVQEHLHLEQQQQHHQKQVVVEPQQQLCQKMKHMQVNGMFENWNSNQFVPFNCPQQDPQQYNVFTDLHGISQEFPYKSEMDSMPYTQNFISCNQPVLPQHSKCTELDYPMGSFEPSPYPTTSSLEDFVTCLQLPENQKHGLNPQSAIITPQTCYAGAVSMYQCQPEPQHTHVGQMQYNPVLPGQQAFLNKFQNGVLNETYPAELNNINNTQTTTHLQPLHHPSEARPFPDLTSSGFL
Sequence of Estrogen receptor (Homo sapiens) (P03372 whole entry, looked up): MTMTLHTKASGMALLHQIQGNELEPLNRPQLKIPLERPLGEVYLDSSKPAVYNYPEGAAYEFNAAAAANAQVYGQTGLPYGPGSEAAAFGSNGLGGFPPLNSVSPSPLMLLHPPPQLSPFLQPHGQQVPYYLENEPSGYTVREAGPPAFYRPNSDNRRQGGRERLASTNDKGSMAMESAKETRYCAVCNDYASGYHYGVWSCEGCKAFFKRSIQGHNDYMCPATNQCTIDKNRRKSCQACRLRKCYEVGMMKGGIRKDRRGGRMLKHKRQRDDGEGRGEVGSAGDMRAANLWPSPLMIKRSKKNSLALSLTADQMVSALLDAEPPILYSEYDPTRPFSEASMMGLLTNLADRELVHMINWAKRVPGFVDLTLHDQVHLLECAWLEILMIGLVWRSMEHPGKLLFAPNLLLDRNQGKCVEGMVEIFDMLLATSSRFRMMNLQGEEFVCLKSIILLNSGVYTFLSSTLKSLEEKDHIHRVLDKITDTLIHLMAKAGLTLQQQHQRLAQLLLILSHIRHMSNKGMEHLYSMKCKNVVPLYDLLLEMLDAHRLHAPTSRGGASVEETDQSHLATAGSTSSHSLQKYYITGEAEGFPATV

CCN1CCc2nc(N)oc2CC1
inactive: [1] | [2] | [3] | [4] | [5] | [6] | [7] | [8] | Aromatase (Homo sapiens) | [9] | [10] | [11] | [12] | [13] | [14] | [15] | [16] | [17]

CCCCCCCCCCl
inactive: [1] | [2] | [3] | [4] | [8] | Aromatase (Homo sapiens) | [9] | [10] | [11] | [12] | [13] | [14] | [16] | [18] | [17]

CN(C)c1ccc(C=O)cc1
inactive: [1] | [2] | [3] | [4] | [5] | [7] | [8] | Aromatase (Homo sapiens) | [9] | [10] | [12] | [13] | [14] | [16]
active: [6] 54.5 µM

COc1ccc(C2CNC(=O)C2)cc1OC1CCCC1 (stereo not drawn)
inactive: [1] | [2] | [3] | [4] | [8] | Aromatase (Homo sapiens) | [9] | [10] | [11] | [12] | [13] | [14] | [15] | [16] | [18] | [17]

CC(=O)Nc1ccc(S(=O)(=O)Cl)cc1
inactive: [1] | [2] | [3] | [4] | [8] | Aromatase (Homo sapiens) | [9] | [10] | [11] | [12] | [13] | [14] | [16] | [18]

Nc1ncnc(Nc2ccccc2)n1
inactive: [1] | [2] | [3] | [4] | [5] | [8] | Aromatase (Homo sapiens) | [9] | [10] | [12] | [13] | [14] | [16] | [17]

CCc1ccc(C=O)cc1
inactive: [1] | [2] | [3] | [4] | [8] | Aromatase (Homo sapiens) | [9] | [10] | [11] | [12] | [13] | [14] | [15] | [16] | [18] | [17]
